Screens as filed in PubChem BioAssay.
This excerpt belongs to a sample that is enriched for hits.
KDM5B inh = inhibitors of human KDM5B histone demethylase; Q9UGL1; KDM5B demethylase, FDH-coupled NADH fluorescence (FDH is formaldehyde dehydrogenase); Potency, µM (doses to about 57.7 µM), hits mostly inhibitors; 220,000 compounds, 2.6% hits; AID 1347165; active means well fitted inhibition curve with a large enough effect; further: nearly all actives have a fitted effect of over 70% in size
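Measured: NADH fluorescence change, 30 min, RT. System: KDM5BΔAP 200 nM final, H3K4me3 peptide, α-KG, Fe(II), ascorbate, NAD⁺ plus FDH, pH 7.5 HEPES. Compounds: titrated, 10 min pre-incubation with enzyme.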
Each line names hits and unclear results; the compound was inactive in the other large screens.

O=C(NCc1cccc(F)c1)c1nc2c(o1)CCN(Cc1cc(F)ccc1F)CC2	KDM5B inh 31.6µM
CN1CCN(S(=O)(=O)c2ccc(SCc3cc(Cl)c4c(c3)OCCO4)nc2)CC1	none
COc1ccc(C2Cn3nnc(C(=O)Nc4cc(C)ccc4F)c3CO2)cc1 (centres undefined)	none
COc1ccc(C(=O)N2CC[C@H](CO)[C@H](NC(=O)C3CC3)C2)c(OC)n1	none
O=C(NCc1ccccc1)NC(NC(=O)c1cccnc1)(C(F)(F)F)C(F)(F)F	none
Clc1ccc2nc(-c3cccc(Br)c3)cn2c1	none
CCc1noc(-c2ccn3c(CNC(=O)c4cc(C)ccc4C)nnc3c2)n1	KDM5B inh 25.1µM
CCOC(=O)C1=C(C)NC(=O)C1(NC(=O)c1ccccc1Cl)C(F)(F)F (centres undefined)	none
O=C(CC1CCCCC1)N1CCCC(c2noc(COc3ccccc3F)n2)C1 (centres undefined)	none
COc1cc(CNC2CCCc3ccccc32)cc(OC)c1 (centres undefined)	none
CCCCNc1nc(-c2ccc(NC(C)=O)cc2F)cs1	none
Cc1ccc(-c2cc3c(=O)n(CCNC(=O)Cc4ccsc4)ccn3n2)c(C)c1	none
CCCS(=O)(=O)N1CC[C@H](c2nc(C)no2)[C@H](NC(=O)COC)C1	none
Cc1ccc(C(NC(=O)CSc2nnnn2C)c2cccs2)cc1 (centres undefined)	none
Cc1c(C#N)c(NC(=O)CSc2nnc(C3CC3)n2-c2ccccc2)n(Cc2ccco2)c1C	none
CCN(CC)c1nc2c(c(=O)n(C)c(=O)n2C)n1CC(O)COc1ccccc1 (centres undefined)	none
O=C(Cc1cccs1)N(Cc1ccco1)C1CC1	none
COc1ccc2c(C)c(CC(=O)N3CCCCC3)c(=O)oc2c1C	none
Cc1cc(C)c(CNC(=O)c2cc(-c3ccccc3C)cc3c2OCCN3C)c(=O)[nH]1	KDM5B inh 40µM
COc1ccc(-c2cc(C(=O)NCc3c(C)cc(C)[nH]c3=O)c3c(c2)N(C)CCO3)cc1	KDM5B inh 32µM
O=C(CCCc1c[nH]c2ccccc12)N1CCc2nc3cc[nH]n3c(=O)c2C1	none
CCOc1ccc(NC(=O)Cn2ccn3nc(-c4ccc(OC)c(OC)c4)cc3c2=O)cc1	none
CN(C)CC1(O)CCC2(CCN(C(=O)CCc3nc4ccccc4[nH]3)CC2)CC1	none
Cc1cccc(C)c1NC(=O)Cn1ccn2nc3c(c2c1=O)CCCC3	none
Cc1nc(N2CCCC2)ncc1C(=O)Nc1ccc(OC(F)(F)F)cc1	none
CC1CCCN1C(=O)c1cc(-c2cnn(C(C)C)c2)nc2cc(F)ccc12 (centres undefined)	KDM5B inh 28µM
c1ccc(-n2nnnc2CNc2cccc3c2CCCC3)cc1	none
Cn1ccc(NC(=O)CCc2nc(-c3ccccc3)no2)n1	none
O=C(c1cc(-c2cccs2)[nH]n1)N1CCN(c2ccccn2)CC1	none
O=C(CSc1nnc2ccc(-c3ccco3)nn12)N1CCOCC1	none
Cc1cc(F)cc(CN2CCc3nc(C(=O)NCc4ccncc4)oc3CC2)c1	none
Cc1cn2nc(C(=O)N3CCN(c4cccc(Cl)c4)CC3)cc2c(N2CCCC2)n1	KDM5B inh 35.5µM
CN1C(=O)CO[C@H]2CN(S(C)(=O)=O)C[C@H]21	none
COc1ccc(-c2ccc3c(c2)C(=O)N2CCN(C(=O)COc4ccccc4)C[C@@H]2C(=O)N3)cc1	KDM5B inh 28µM
COc1ccc(NC(=O)c2ccc3c(c2)CCCC3)cc1	none
COc1ccc(C2CC(=O)C3=C(C2)OC(N)=C(C#N)C3c2cccc(Br)c2)cc1 (centres undefined)	none
Cc1nc(CCNC(=O)CCc2ccccc2)no1	none
CN(CCCN1c2ccccc2CCc2ccccc21)C(=O)[C@H]1CCC[C@@H](O)C1	none
CN1CCN(c2nc3ccccc3nc2C(=O)Nc2ccc(OC(F)(F)F)cc2)CC1	none
C=CCOC(=O)C1=C(C)N=C2SC=C(CC(=O)N3CCCC3)N2C1c1ccccc1Cl (centres undefined)	KDM5B inh 28µM
Cc1ccc(S(=O)(=O)c2nnn3c2nc(N2CCOCC2)c2ccccc23)cc1C	KDM5B inh 79µM
COc1ccc(OCC(=O)N2CCCC3(C2)Nc2cccnc2NC3=NC2CCCC2)cc1 (centres undefined)	KDM5B inh 25.1µM
Cc1ccc(CN2CCC3(CC2)COc2ccccc2C(=O)N3)cc1	none
COC1CCN(c2cc(-c3cccnc3)nc3c(C)noc23)CC1	none
CCCc1ccc(C(=O)N(CC#N)C2CC2)cc1	none
CCN1CCCC1CNC(=O)C1CCN(S(=O)(=O)c2ccc3c(ccn3CC)c2)CC1 (centres undefined)	none
Cc1ccc2nc(-c3ccncc3)cc(C(=O)O)c2c1	none
O=C(COc1ccccc1)NC12CC3CC(CC(C3)C1)C2	none
COC1CCCN(c2ncccc2-c2cc(-c3ccccc3)nc3c(C)noc23)C1 (centres undefined)	KDM5B inh 40µM
CCC(O)c1cc2n(n1)CCN(C(=O)CCc1cn3ccccc3n1)C2 (centres undefined)	KDM5B inh 11.2µM
Cc1ccc(S(=O)(=O)N2CC(C(=O)NCc3ccncc3)C3(CCOCC3)C2)c(C)c1 (centres undefined)	none
COCCOc1ccc(C(=O)N[C@@H]2CN(C(=O)Nc3ccccc3C(=O)OC)CCC[C@H]2O)cc1	none
O=C(Nc1ccc(OC(F)(F)F)cc1)c1cc(=O)c2ccccc2o1	none
O=C(N[C@H]1CCN2C(=O)c3cc(-c4cccc(C(F)(F)F)c4)ccc3NC(=O)[C@H]12)c1cnccn1	none
COc1cc(/C=C(/C#N)C(=O)C(C)(C)C)cc(Cl)c1OC	none
COc1ccc(NC(=O)N2C[C@@H]3C[C@H](C2)c2ccc(NC(=O)c4ccc(C#N)cc4)c(=O)n2C3)cc1	none
Cc1noc2c(NC3CCN(C)CC3)cc(-c3ccccc3)nc12	none
COc1cccc(C(=O)N2CCC3(C2)NC(=O)N(Cc2ccc(Cl)cc2)C3=O)c1 (centres undefined)	none
COc1ccc(-c2cc3c(=O)n(CCNC(=O)Cc4ccsc4)ccn3n2)cc1	KDM5B inh 28µM
O=C(NCc1cccc(Cl)c1)c1cccc2c1C(=O)N(C1CCCCC1)C2	none
CC(C)C(=O)N1Cc2ccccc2CC2(CCCN(CC3CCNC3)C2)C1 (centres undefined)	KDM5B inh 35.5µM
OCC1(CN2CCCC2)CCN(Cc2ccccc2F)CC1	none
CCS(=O)(=O)N1CCC(Nc2nc3ccccc3o2)CC1	none
CCc1ccc2c(c1)-c1ccccc1S(=O)(=O)N2CC(=O)NCc1cccnc1	none
Cc1ccc(C)c(-c2cc3c(=O)n(CCNC(=O)c4ccccc4)ccn3n2)c1	none
N#Cc1cccc(-c2ccnc(N[C@H]3CO[C@H]4[C@@H]3OC[C@H]4OC(=O)Nc3ccc(Oc4ccccc4)cc3)n2)c1	none
CCCC(=O)Nc1ccc(CNCc2ccc(F)c(Br)c2)cc1	none
OCCCCCCCCCCCN1CCCCC1	none
O=C1COCC2(CN1Cc1cccc(OC(F)(F)F)c1)CN(c1nccs1)C2	none
O=C(NCc1nnc2c(-c3nc(C4CC4)no3)cccn12)c1cccc(Cl)c1	KDM5B inh 28.2µM
O=C(NCCCn1ccnc1)c1ccc(C2CCCNC2)cc1 (centres undefined)	none
Cc1cccc(-c2nccc3c(=O)cc(N4CCN(C)CC4)oc23)c1	KDM5B inh 35µM
O=C(CC1CCCC1)N1CCC2(CC1)CC(N(Cc1ccccc1)C1CC1)CCO2 (centres undefined)	none
O=C(Nc1nn(Cc2ccccc2)c2cccc(N3CCOCC3)c12)c1cnccn1	none
NS(=O)(=O)CC(=O)O	none
CC1(COc2cccnc2)COc2ccc(C(=O)Nc3ccc4[nH]ccc4c3)cc2N1 (centres undefined)	none
